Experimental data reported in PubChem BioAssay.
Values without a mark were called inactive. No rule for the calls is given here.

What follows are molecules tested against Pantothenate synthetase (Mycobacterium tuberculosis (strain ATCC 25618 / H37Rv)) (UniProt P9WIL5) (assay: Coupled enzyme confirmation of inhibitors against recombinant Mtb PanC (AID 375;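 also: 0% = full reaction with vehicle and 100% = no enzyme background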)). Conditions: coupled enzyme assay; at 10 µM, stronger effect = higher value.
Chain of Pantothenate synthetase (Mycobacterium tuberculosis (strain ATCC 25618 / H37Rv)) (P9WIL5 whole entry, looked up): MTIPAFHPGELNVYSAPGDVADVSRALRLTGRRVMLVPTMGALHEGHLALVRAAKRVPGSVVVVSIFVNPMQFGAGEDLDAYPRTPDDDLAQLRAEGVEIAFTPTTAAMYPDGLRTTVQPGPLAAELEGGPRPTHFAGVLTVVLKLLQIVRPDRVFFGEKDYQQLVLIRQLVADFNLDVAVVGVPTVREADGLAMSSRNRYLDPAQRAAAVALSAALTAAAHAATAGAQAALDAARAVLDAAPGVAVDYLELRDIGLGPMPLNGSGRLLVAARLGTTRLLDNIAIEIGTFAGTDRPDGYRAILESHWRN

| Compound | inhibition [%] |
| --- | --- |
| COc1ccc(CN2C(=O)[C@@H]3C(c4ccc(F)cc4)=NO[C@@H]3C2=O)cc1 | 2 |
| CC(C)c1ccc(S(=O)(=O)N2CCN(C(=O)c3cccc(F)c3)CC2)cc1 | 8 |
| COc1ccc(S(=O)(=O)NC(CC(=O)NCc2ccco2)c2ccco2)cc1 (centres undefined) | 3 |
| COC(=O)c1cc(Br)c(=O)n(CCC2=CCCCC2)c1 | 0 |
| CCc1nc(N[C@@H](Cc2c[nH]c3ccccc23)C(=O)O)c2oc3ccccc3c2n1 | 13 |
| O=C(Nc1ccon1)c1cc(-c2ccccc2)nc2ccccc12 | 0 |
| CC(C)CCNC(=O)Cn1c(NCCC(C)C)nc2c1c(=O)n(C)c(=O)n2C | 0 |
| CC(=O)c1cccc(NC(=O)N2CCCc3ccccc32)c1 | 1 |
| CS(=O)(=O)NCC(c1cccnc1)N1CCN(c2ccc(F)cc2)CC1 (centres undefined) | 1 |
| COc1ccc(Br)cc1-c1noc(-c2ccccc2)n1 | 4 |
| CCOC(=O)c1[nH]c(C)c(C(=O)N2CCN(C(=O)c3ccco3)CC2)c1C | 0 |
| CCN(C1CCCCC1)S(=O)(=O)c1ccc(S(=O)(=O)N2CCN(CCC#N)CC2)cc1 | 0 |
| CCOC(=O)N1CCC(NC(=O)Cn2cc3c(n2)CCC(C)C3)CC1 (centres undefined) | 0 |
| Cc1ncoc1C(=O)Nc1cccc(Cl)c1C | 1 |
| Cc1ccc(-c2cc(C(F)F)nc(NCc3cccnc3)n2)cc1 | 0 |
| O=C1CCC(C(=O)N(Cc2ccco2)C2(C(=O)NC3CCCC3)CCCCC2)N1 (centres undefined) | 0 |
| CCCCn1nc(C(=O)N2CCc3ccccc32)c2ccccc2c1=O | 6 |
| Cc1cccn2c(=O)c3cc(C(=O)N4CCCc5ccccc54)n(C)c3nc12 | 0 |
| CCCNC(=O)C1CN(S(=O)(=O)c2ccccc2)CCN1S(=O)(=O)c1ccccc1 (centres undefined) | 0 |
| Cc1cc(C(F)(F)F)nc(SCC(=O)NC2=NC(=O)C(C)S2)n1 (centres undefined) | 2 |
| O=C(Cn1nc(-c2ccc3c(c2)OCCO3)ccc1=O)Nc1ccc(N2CCOCC2)cc1 | 0 |
| Cc1cc(C)n(-c2cc(N3CCOCC3)ncn2)n1 | 1 |
| O=C(CCN1C(=O)COc2ccccc21)NCCN1CCN(c2cccc(Cl)c2)CC1 | 0 |
| Cc1cc(C(=O)NCCN2CCN(c3cccc(Cl)c3)CC2)n(-c2ccccc2)n1 | 0 |
